Several values for one entry are separate records, joined by “and”; a condition that tells them apart may be missing. Identical values can stand only once. Records with an inconclusive call do not appear. A call without a number means that no potency is given here. Some compounds were tested as several samples or in several runs, with calls that do not always agree. Activity calls are given as the source filed them. Unless noted, calls come from the whole dose curve; as a rule, active = well fitted curve in the direction sought with a large enough effect in the repeat runs; inconclusive = weak or mixed curves; inactive = no such curve, though single readings can be large; an effect the other way counts as inactive or inconclusive. Residues, ends and D or L forms follow the SMILES beside them.
Key:
[1] = qHTS assay to identify small molecule agonists of the hypoxia (HIF-1) signaling pathway - cell viability counter screen (AID 1224844; calls by dose curve; note: nearly all actives have a fitted effect of over 50% in size)
Procedure, shortened: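 Tox21 10K compounds were added to HRE-bla ME-180 cells (0.5% dialyzed FBS) and incubated 17 hrs at 37C; ATP-based CellTiter-Glo luminescence then reported cell viability in the same wells.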

[2] = qHTS assay to identify small molecule agonists of H2AX (AID 1224845; active = well fitted activation curve with a large enough effect in the signal ratio in the repeat runs, not every such curve was filed as active; the % refers to the signal ratio)
Procedure, shortened: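 Wild-type CHO-K1 cells plated overnight, then exposed 3 hr at 37C to compounds at 15 concentrations (0.76% DMSO). Lysed, then HTRF anti-pH2AX(S139)-cryptate/anti-H2AX-d2 detection after 24 hr at room temperature; emissions 665 and 620 nm.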

[3] = qHTS assay to identify small molecule agonists of the hypoxia (HIF-1) signaling pathway (AID 1224846; active = well fitted activation curve with a large enough effect in the signal ratio in the repeat runs, not every such curve was filed as active; the % refers to the signal ratio)
Procedure, shortened: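 Steps: seed ME-180 HRE-bla cells (2,000/well, 0.5% dialyzed FBS); incubate 5 hrs at 37C; pin-transfer compounds or DMSO; incubate 17 hrs; add LiveBLAzer B/G substrate CCF4-AM; measure reporter activation by FRET.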

[4] = qHTS assay to identify small molecule agonists of H2AX - cell viability counter screen (AID 1224847; calls by dose curve; note: top concentration of the series differs between compounds; nearly all actives have a fitted effect of over 30% in size)
Procedure, shortened: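 After overnight plating of 1000 CHO-K1 cells per well, a 15-concentration compound series was applied for 3 hr at 37C. Luminescence from CellTiter-Glo, read following 30 min at room temperature, reflected cell viability.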

[5] = qHTS RealTime-Glo MT Cell Viability Assay in HepG2 cells - 24 hour (AID 1224867); note: nearly all actives have a fitted effect of over 50% in size
Procedure, shortened: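 HepG2 cells (600/well) were dispensed with RealTime-Glo reagents, incubated 5 h at 37 °C, then treated with compounds in DMSO for up to 40 h. Nonlytic NanoLuc luminescence reflecting viable cells was read at each stated time point.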

[6] = qHTS RealTime-Glo MT Cell Viability Assay in HEK293 cells - 32 hour (AID 1224868); note: top concentration of the series differs between compounds; nearly all actives have a fitted effect of over 50% in size
Procedure, shortened: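 HEK293 cells seeded with NanoLuc/prosubstrate reagent, rested 5 h at 37 C, then dosed and kept at 37 C up to 40 h. Nonlytic real-time luminescence from viable cells read at 0, 8, 16, 24, 32 and 40 h.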

[7] = A CellTox Green Cytotoxicity Assay to monitor cytotoxicity in HEK293 cells - 0 hour (AID 1224869); note: nearly all actives have a fitted effect of over 50% in size
Procedure, shortened: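 Cytotoxicity was tracked continuously in HEK293 cells by a DNA-binding dye excluded from viable cells. Compounds were transferred in DMSO 5 h after seeding; fluorescence was recorded at intervals up to 40 h.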

[8] = target: Thyrotropin receptor (Homo sapiens) (UniProt P16473); test: qHTS assay to identify small molecule agonists of the thyroid stimulating hormone receptor (TSHR) signaling pathway (AID 1224843; calls by dose curve; note: nearly all actives have a fitted effect of over 45% in size)
Sequence of Thyrotropin receptor (Homo sapiens) (P16473 whole entry, looked up): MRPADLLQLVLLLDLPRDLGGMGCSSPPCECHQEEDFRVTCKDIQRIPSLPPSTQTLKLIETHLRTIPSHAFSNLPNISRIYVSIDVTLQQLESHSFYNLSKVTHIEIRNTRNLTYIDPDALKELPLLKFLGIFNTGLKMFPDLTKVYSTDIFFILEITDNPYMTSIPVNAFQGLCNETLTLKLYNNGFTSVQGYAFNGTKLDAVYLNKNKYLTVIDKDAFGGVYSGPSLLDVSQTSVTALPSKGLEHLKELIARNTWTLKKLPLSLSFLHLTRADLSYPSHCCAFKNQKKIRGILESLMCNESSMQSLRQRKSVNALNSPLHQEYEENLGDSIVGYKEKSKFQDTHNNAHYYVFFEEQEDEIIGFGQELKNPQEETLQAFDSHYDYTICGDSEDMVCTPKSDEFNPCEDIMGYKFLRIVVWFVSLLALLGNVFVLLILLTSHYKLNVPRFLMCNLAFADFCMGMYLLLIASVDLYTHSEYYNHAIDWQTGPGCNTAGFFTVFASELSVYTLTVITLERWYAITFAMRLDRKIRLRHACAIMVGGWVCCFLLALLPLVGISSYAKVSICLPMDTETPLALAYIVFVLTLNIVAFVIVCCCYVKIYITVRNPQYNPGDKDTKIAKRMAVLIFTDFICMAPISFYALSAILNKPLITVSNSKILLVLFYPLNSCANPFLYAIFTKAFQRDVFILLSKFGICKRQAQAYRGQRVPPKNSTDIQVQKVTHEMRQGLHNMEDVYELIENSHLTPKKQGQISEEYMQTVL
Procedure, shortened: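 TSHR-expressing HEK293 cells (800 per well) were exposed to compounds for 30 min at room temperature. cAMP was then detected by HTRF competition with cAMP-d2 and anti-cAMP cryptate, read after 1 h at room temperature. Fifteen concentrations, triplicate.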

[9] = qHTS assay to identify small molecule antagonists of the estrogen related receptor (ERR) signaling pathway from Tox21 library (AID 1224848); note: nearly all actives have a fitted effect of over 50% in size; note: potency is the fitted concentration of half-maximal effect
Procedure, shortened: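 Cells: ERR line, 2,000/well; 6 h preincubation 37 C/5% CO2. Cpd in DMSO via pin tool; 18 h, 37 C. ONE-Glo, 30 min RT, luminescence.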

[10] = qHTS assay to identify small molecule agonists of the estrogen related receptor (ERR) signaling pathway from Tox21 library (AID 1224849; calls by dose curve; note: nearly all actives have a fitted effect of over 15% in size); conditions: ERR reporter cell line, ONE-Glo luciferase, 18 h
Procedure, shortened: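 Agonist signal is luciferase luminescence from an ERR reporter cell line treated 18 h at 37 C with DMSO-dissolved compounds, read 30 min after ONE-Glo addition at room temperature.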

SMILES	Potency [1]	outcome [2]	outcome [3]	outcome [4]	Potency [5]	Potency [6]	outcome [7]	outcome [8]	Potency [9]	activity change, positive = activation ([10]; at 42.5 µM (top of the series))	activity change, positive = activation ([10]; at 92.4 µM (top of the series))
CCOc1ccc(NC(=O)CC(C)O)cc1 (stereo not drawn)	inactive	inactive	inactive	inactive	inactive	inactive	inactive	–	–	–	–
Cc1noc(NS(=O)(=O)c2ccc(N)cc2)c1C	inactive	inactive	inactive	inactive	inactive	inactive	inactive	–	–	–	–
O=C(O)c1cccc([N+](=O)[O-])c1	inactive	inactive	inactive	inactive	inactive	inactive	inactive	–	–	–	–
CCCCC(CC)COC(=O)/C=C/c1ccc(OC)cc1 (stereo not drawn)	inactive	inactive	inactive	inactive	inactive	inactive	inactive	inactive	inactive	–	–
CCCCC1C(=O)N(c2ccccc2)N(c2ccccc2)C1=O	inactive	inactive	inactive	inactive	inactive	inactive	inactive	inactive	61.1 µM (active) and inactive	2.49% (inactive)	-34.5% (inactive) and -44.9% (inactive)
Nc1ccc(O)c(C(=O)O)c1	inactive	–	inactive	inactive	inactive	inactive	inactive	inactive	inactive	–	–
O=C(O)CCCCCCCC(=O)O	inactive	–	–	inactive	inactive	inactive	inactive	inactive	–	–	–
O=C(O)c1[nH]n(-c2ccc(S(=O)(=O)O)cc2)c(=O)c1N=Nc1ccc(S(=O)(=O)O)cc1	inactive	–	inactive	inactive	inactive	inactive	inactive	inactive	–	–	–
Cc1cc(=O)[nH]c(=S)[nH]1	inactive	inactive	inactive	inactive	inactive	inactive	inactive	–	–	–	–
O=C(c1ccccc1)C(O)c1ccccc1 (stereo not drawn)	inactive	inactive	inactive	inactive	inactive	inactive	inactive	–	–	–	–
CC(C)[C@@H]1CC[C@@H](C)C[C@H]1O	inactive	inactive	inactive	inactive	inactive	inactive	inactive	inactive	–	–	–
C1N2CN3CN1CN(C2)C3	inactive	inactive	inactive	inactive	inactive	inactive	inactive	–	–	–	–
O=C(O)c1cc(N=Nc2ccc(S(=O)(=O)Nc3ccccn3)cc2)ccc1O	inactive	–	–	inactive	inactive	inactive	inactive	inactive	–	–	–
O=C(O)CCC(=O)O	inactive	–	inactive	inactive	inactive	inactive	inactive	inactive	inactive	–	–
CC(O)CN(CCN(CC(C)O)CC(C)O)CC(C)O (stereo not drawn)	inactive	–	–	inactive	inactive	inactive	inactive	inactive	–	–	–
NS(=O)(=O)c1cc(C(=O)O)c(NCc2ccco2)cc1Cl	inactive	–	inactive	inactive	inactive	inactive	inactive	inactive	inactive	–	–
O=NO	inactive	–	inactive	inactive	inactive	inactive	inactive	inactive	–	–	–

SMILES	Potency [1]	outcome [2]	outcome [3]	outcome [4]	Potency [5]	Potency [6]	outcome [7]	outcome [8]	Potency [9]	activity change, positive = activation ([10]; at 42.5 µM (top of the series))	activity change, positive = activation ([10]; at 92.4 µM (top of the series))
NC(=O)c1ccccc1O	inactive	inactive	inactive	inactive	inactive	inactive	inactive	–	–	–	–
NNC(=O)c1ccncc1	inactive	inactive	–	inactive	inactive	inactive	inactive	inactive	inactive	–	–
C/C=C/c1ccc(OC)cc1	inactive	inactive	inactive	inactive	inactive	inactive	inactive	inactive	–	–	–
O=S(=O)(O)NC1CCCCC1	inactive	–	inactive	inactive	inactive	inactive	inactive	inactive	–	–	–
CC(O)C(=O)O (stereo not drawn)	inactive	inactive	inactive	inactive	inactive	inactive	inactive	–	–	–	–
CCCC(CCC)C(=O)O	inactive	inactive	inactive	inactive	inactive	inactive	inactive	–	–	–	–
O=c1cc[nH]c(=S)[nH]1	inactive	–	inactive	inactive	inactive	inactive	inactive	inactive	inactive	–	–
CNC[C@H](O)c1cccc(O)c1	inactive	inactive	inactive	inactive	inactive	inactive	inactive	–	inactive	–	–
CC(=O)Nc1nnc(S(N)(=O)=O)s1	inactive	–	inactive	inactive	inactive	inactive	inactive	inactive	–	–	–
O=C(O)CCCCC(=O)O	inactive	inactive	inactive	inactive	inactive	inactive	inactive	–	–	–	–
CCCN(CCC)S(=O)(=O)c1ccc(C(=O)O)cc1	inactive	inactive	–	inactive	inactive	inactive	inactive	–	inactive	–	–
Cc1ccc(S(=O)(=O)NC(=O)NN2CCCCCC2)cc1	inactive	inactive	–	inactive	inactive	inactive	inactive	–	inactive	–	–
CCCCOC(=O)CC(CC(=O)OCCCC)(OC(C)=O)C(=O)OCCCC	inactive	inactive	inactive	inactive	inactive	inactive	inactive	–	–	–	–
Cc1ccc(C)c(OCCCC(C)(C)C(=O)O)c1	inactive	–	–	inactive	inactive	inactive	inactive	inactive	–	–	–
COC(=O)[C@H](Cc1ccccc1)NC(=O)[C@@H](N)CC(=O)O (H-Asp-Phe-OMe)	inactive	inactive	inactive	inactive	inactive	inactive	inactive	–	–	–	–
OCCc1ccccc1	inactive	–	inactive	inactive	inactive	inactive	inactive	inactive	–	–	–
NC(=O)NC1NC(=O)NC1=O (stereo not drawn)	inactive	–	inactive	inactive	inactive	inactive	inactive	inactive	–	–	–

Reference: PubChem BioAssay (Tox21)
